# Measured values from PMC4552634, “A New Set of Chemical Starting Points with Plasmodium falciparum Transmission-Blocking Potential for Antimalarial Drug Discovery” (PLoS ONE, 2015).
# About 3,200 (25%) of roughly 13,000 compounds showed an effect of 50% or more. This is one part of the list.
# Test system: P. falciparum stage V gametocytes
# Design: BacTiter-Glo ATP luminescence viability of purified stage V gametocytes in 384-well plates, per cent inhibition versus DMSO
# Conditions: 48 h, 5 µM; inhibitor
row,SMILES,% Inhibition [%]
1,COc1ccccc1CCCN1C(=O)C(c2ccccc2)(c2ccccc2)N=C1N [TCMDC-136504],-6.463
2,Cc1[nH]n(-c2cccc(Cl)c2)c(=O)c1-c1ccc(Cl)cc1 [TCMDC-123495],-44.23
3,COc1ccc2ncc(F)c(CCN3C[C@H](CNCc4cc(F)c5c(c4)NC(=O)CO5)[C@H](O)C3)c2n1 [TCMDC-136203],28.74
4,Cc1ccc(Nc2nnc(SCC(=O)Nc3ccc(CN4CCCC4)cc3)s2)cc1 [TCMDC-125043],65.4
5,CCC[C@@H]([C@@H](CC1CCCCC1)C(=O)N[C@H](C(=O)Nc1nccs1)C(C)(C)SCCOCCOCC)N(O)C=O [TCMDC-137777],29.4
6,c1ccc(COc2ccccc2COc2ccccc2-c2ccc3cccnc3n2)cc1 [TCMDC-136713],16.91
7,COc1ccc(NC(=O)[C@H](Cc2ccccc2)Nc2cc(C)nc(NCCc3cccnc3)n2)cc1 [TCMDC-134818],72.32
8,CC(=O)N1N=C(c2ccc(F)cc2)Sc2c1nc(C1CCCCC1)n2C(C)=O [TCMDC-125190],77.23
9,Cc1cccc2nc(-c3ccc(-c4ccc(C(=O)NCCN5CCCC5)cc4)s3)[nH]c12 [TCMDC-132316],46.47
10,Cc1[nH]c(C)c(-c2ccc(OCc3ccccc3C(F)(F)F)nc2)c(=O)c1Br [TCMDC-135796],65.1
11,CS(=O)(=O)Nc1ccc2[nH]cc(C3CCN(CC4CCC(NC(=O)/C=C/c5ccc(Cl)c(Cl)c5)CC4)CC3)c2c1 (centres unmarked) [TCMDC-139641],-16.95
12,CCNC(=O)Nc1ccc(-c2cccc(-c3nc4c(C)cccc4[nH]3)c2)cc1 [TCMDC-133171],-9.855
13,Fc1ccc(Nc2n[nH]c(CNC3CCN(Cc4ccc(Cl)c(Cl)c4)CC3)n2)cc1 [TCMDC-138655],-23.76
14,COc1ccc2nc(SC(C)C(=O)c3c[nH]c4ccccc34)[nH]c2c1 (stereo not drawn) [TCMDC-125034],61.61
15,COc1cc2nccc(Nc3ccc4c(cnn4Cc4cccc(F)c4)c3)c2cc1OC.Cl [TCMDC-138105],-72.46
16,Cc1nc2ccc3ccc(CNc4ccc(C(=O)N[C@@H](CCC(=O)O)C(=O)N[C@@H](Cc5cccs5)C(=O)O)c(F)c4)cc3c2c(=O)[nH]1 [TCMDC-137819],7.673
17,CS(=O)(=O)N(c1cccc(F)c1)c1cc(C(=O)N[C@@H](Cc2ccccc2)[C@H](O)CNCc2cccc(C(F)(F)F)c2)cc(N2CCCC2=O)c1 [TCMDC-138921],-9.659
18,CCCCCCCC1CCN(C[C@H](O)c2ccnc3ccc(OC)cc23)CC1 [TCMDC-139640],6.722
19,CO/C(=C\C=C\c1cc2cc(Cl)c(Cl)cc2[nH]1)C(=O)NCCCN1CCN(Cc2ccccc2)CC1 [TCMDC-139257],-24.43
